# Laboratory results as given in PubChem BioAssay (EPA / NIEHS).
# Calls of active or inactive are those of the source. The calls were made as follows: active = hit-call score of the fitted dose curve at least 0.9, where 1 is the maximum; inactive = score below 0.9.
# How the values were obtained:
# [1] = read-out: Interleukin-8 (IL8), CXCL8 (gene 3576); experiment: BSK_CASM3C_IL8: BioMAP Diversity Plus: CASM3C Assay for Interleukin-8 (IL8) Biomarker Activity (AID 2283042); settings: primary human coronary artery smooth muscle cells; actives raise or lower the signal;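 also: IL-8 protein level quantified by ELISA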
# [2] = read-out: Human Leukocyte Antigen - DR isotype (HLADR), HLA-DRA (gene 3122); experiment: BSK_CASM3C_HLADR: BioMAP Diversity Plus: CASM3C Assay for Human Leukocyte Antigen - DR isotype (HLADR) Biomarker Activity (AID 2283043); settings: primary human coronary artery smooth muscle cells; actives raise or lower the signal;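 also: cell-surface HLA-DR protein level quantified by ELISA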
# [3] = read-out: Macrophage colony-stimulating factor (MCSF), CSF1 (gene 1435); experiment: BSK_CASM3C_MCSF: BioMAP Diversity Plus: CASM3C Assay for Macrophage colony-stimulating factor (MCSF) Biomarker Activity (AID 2283044); settings: primary human coronary artery smooth muscle cells; actives raise or lower the signal;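 also: M-CSF protein amount quantified by ELISA after 24 h exposure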
# [4] = read-out: Low-density lipoprotein receptor (LDLR), LDLR (gene 3949); experiment: BSK_CASM3C_LDLR: BioMAP Diversity Plus: CASM3C Assay for Low-density lipoprotein receptor (LDLR) Biomarker Activity (AID 2283045); settings: primary human coronary artery smooth muscle cells; actives raise or lower the signal;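 also: LDLR protein level on the cell surface quantified by ELISA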
# [5] = read-out: Monocyte Chemoattractant Protein-1 (MCP1), CCL2 (gene 6347); experiment: BSK_CASM3C_MCP1: BioMAP Diversity Plus: CASM3C Assay for Monocyte Chemoattractant Protein-1 (MCP1) Biomarker Activity (AID 2283046); settings: primary human coronary artery smooth muscle cells; actives raise or lower the signal;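 also: MCP-1 level quantified by ELISA 24 h after dosing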
# [6] = BSK_CASM3C_Proliferation: Cell Proliferation Assessment in the BioMAP Diversity Plus: CASM3C Assay (AID 2283047); settings: primary human coronary artery smooth muscle cells;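 also: sulforhodamine B total protein stain as relative cell number at 560 nm; sub-confluent cells exposed 48 h before staining; fitted both ways against DMSO so gain or loss of cell number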
# [7] = read-out: Monokine induced gamma interferon (MIG), CXCL9 (gene 4283); experiment: BSK_CASM3C_MIG: BioMAP Diversity Plus: CASM3C Assay for Monokine induced gamma interferon (MIG) Biomarker Activity (AID 2283048); settings: primary human coronary artery smooth muscle cells; actives raise or lower the signal;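 also: MIG protein level measured by ELISA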
# [8] = read-out: serum amyloid A (SAA), SAA1 (gene 6288); experiment: BSK_CASM3C_SAA: BioMAP Diversity Plus: CASM3C Assay for serum amyloid A (SAA) Biomarker Activity (AID 2283049); settings: primary human coronary artery smooth muscle cells; actives raise or lower the signal;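 also: SAA protein level quantified by ELISA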
# [9] = BSK_CASM3C_SRB: Viability Assessment in the BioMAP Diversity Plus: CASM3C Assay (AID 2283050); settings: primary human coronary artery smooth muscle cells;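 also: cells exposed to compound for 24 h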
# [10] = read-out: Thrombomodulin, THBD (gene 7056); experiment: BSK_CASM3C_Thrombomodulin: BioMAP Diversity Plus: CASM3C Assay for Thrombomodulin Biomarker Activity (AID 2283051); settings: primary human coronary artery smooth muscle cells; actives raise or lower the signal;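 also: thrombomodulin protein level measured by ELISA 24 h after dosing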
# [11] = read-out: Tissue Factor, F3 (gene 2152); experiment: BSK_CASM3C_TissueFactor: BioMAP Diversity Plus: CASM3C Assay for Tissue Factor Biomarker Activity (AID 2283052); settings: primary human coronary artery smooth muscle cells; actives raise or lower the signal;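 also: cell surface tissue factor protein level read by ELISA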
# [12] = read-out: Interferon-gamma inducible Protein 10 (IP10), CXCL10 (gene 3627); experiment: BSK_hDFCGF_IP10: BioMAP Diversity Plus: hDFCGF Assay for Interferon-gamma inducible Protein 10 (IP10) Biomarker Activity (AID 2283053); settings: primary human foreskin fibroblasts; actives raise or lower the signal
# Summary of the method: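 Primary human foreskin fibroblasts exposed to chemicals for 24 h. IP-10 measured by ELISA; changes fitted bidirectionally against DMSO baseline.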
# [13] = read-out: Urokinase-type plasminogen activator receptor (uPAR), PLAUR (gene 5329); experiment: BSK_CASM3C_uPAR: BioMAP Diversity Plus: CASM3C Assay for Urokinase-type plasminogen activator receptor (uPAR) Biomarker Activity (AID 2283054); settings: primary human coronary artery smooth muscle cells; actives raise or lower the signal;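 also: cell-surface uPAR protein level quantified by ELISA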
# [14] = read-out: Vascular cell adhesion molecule 1 (VCAM1), VCAM1 (gene 7412); experiment: BSK_CASM3C_VCAM1: BioMAP Diversity Plus: CASM3C Assay for Vascular cell adhesion molecule 1 (VCAM1) Biomarker Activity (AID 2283055); settings: primary human coronary artery smooth muscle cells; actives raise or lower the signal;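 also: VCAM-1 protein level quantified by ELISA on the cells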
# [15] = read-out: Collagen III, COL3A1 (gene 1281); experiment: BSK_hDFCGF_CollagenIII: BioMAP Diversity Plus: hDFCGF Assay for Collagen III Biomarker Activity (AID 2283056); settings: primary human foreskin fibroblasts; actives raise or lower the signal
# Summary of the method: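 hDFCGF primary human dermal fibroblasts; 24 h chemical exposure; collagen III by ELISA; bidirectional curve fit vs DMSO baseline (gain or loss of signal).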
# [16] = read-out: Epidermal growth factor receptor (EGFR), EGFR (gene 1956); experiment: BSK_hDFCGF_EGFR: BioMAP Diversity Plus: hDFCGF Assay for Epidermal growth factor receptor (EGFR) Biomarker Activity (AID 2283057); settings: primary human foreskin fibroblasts; actives raise or lower the signal
# Summary of the method: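 Primary human foreskin fibroblasts (hDFCGF system), sampled 24 h after dosing; EGFR quantified by ELISA. Bidirectional fit relative to DMSO baseline; SRB total-protein staining in parallel cultures for cytotoxicity.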
# [17] = read-out: Interleukin-8 (IL8), CXCL8 (gene 3576); experiment: BSK_hDFCGF_IL8: BioMAP Diversity Plus: hDFCGF Assay for Interleukin-8 (IL8) Biomarker Activity (AID 2283058); settings: primary human foreskin fibroblasts; actives raise or lower the signal
# Summary of the method: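 ELISA read-out of IL-8 from primary human foreskin fibroblast cultures taken 24 h after dosing; values are bidirectional fits relative to DMSO vehicle.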
# [18] = read-out: Macrophage colony-stimulating factor (MCSF), CSF1 (gene 1435); experiment: BSK_hDFCGF_MCSF: BioMAP Diversity Plus: hDFCGF Assay for Macrophage colony-stimulating factor (MCSF) Biomarker Activity (AID 2283060); settings: primary human foreskin fibroblasts; actives raise or lower the signal
# Summary of the method: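 ELISA read-out of M-CSF in human dermal foreskin fibroblast cultures, 24 h after chemical dosing; gain or loss of signal fitted bidirectionally relative to DMSO baseline.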
smiles,measurement,setting,value
CN(C)c1ccc(C(=C2C=CC(=[N+](C)C)C=C2)c2ccccc2)cc1,AC50,[1],1.98 µM (active)
same,AC50,[2],0.0392 µM (active)
same,AC50,[3],0.825 µM (active)
same,AC50,[4],0.0323 µM (active)
same,AC50,[5],0.0615 µM (active)
same,AC50,[6],0.553 µM (active)
same,AC50,[7],1.17 µM (active)
same,AC50,[8],0.0168 µM (active)
same,AC50,[9],0.296 µM (active)
same,AC50,[10],0.758 µM (active)
same,AC50,[11],0.0195 µM (active)
same,AC50,[12],0.0138 µM (active)
same,AC50,[13],0.0461 µM (active)
same,AC50,[14],0.554 µM (active)
same,AC50,[15],1.23 µM (active)
same,outcome,[16],inactive
same,AC50,[17],2.67 µM (active)
same,AC50,[18],0.0319 µM (active)
C=CC(=C)CC/C=C(\C)CCC=C(C)C,outcome,[1],inactive
same,outcome,[2],inactive
same,outcome,[3],inactive
same,outcome,[4],inactive
same,outcome,[5],inactive
same,outcome,[6],inactive
same,outcome,[7],inactive
same,outcome,[8],inactive
same,outcome,[9],inactive
same,outcome,[10],inactive
same,outcome,[11],inactive
same,outcome,[12],inactive
same,outcome,[13],inactive
same,outcome,[14],inactive
same,AC50,[15],3.62 µM (active)
same,outcome,[16],inactive
same,outcome,[17],inactive
same,outcome,[18],inactive
CCCCCc1ccc(O)cc1,AC50,[1],20 µM (active)
same,AC50,[2],12.8 µM (active)
same,AC50,[3],14.6 µM (active)
same,AC50,[4],10.4 µM (active)
same,AC50,[5],14 µM (active)
same,AC50,[6],11.6 µM (active)
same,AC50,[7],15.4 µM (active)
same,AC50,[8],12.7 µM (active)
same,AC50,[9],15.9 µM (active)
same,AC50,[10],34 µM (active)
same,AC50,[11],12 µM (active)
same,AC50,[12],33.2 µM (active)
same,AC50,[13],14.4 µM (active)
same,AC50,[14],13.1 µM (active)
same,AC50,[15],12.5 µM (active)
same,AC50,[16],29.9 µM (active)
same,outcome,[17],inactive
same,AC50,[18],25.5 µM (active)
